Source: PubChem BioAssay AID1159580 (chemical genetic matrix, 2015)
Values joined by “and” are separate entries in the source; they are usually repeats but may differ in a detail not shown here. Equal entries are not always repeated. The whole screen tested about 5,500 compounds, of which about 2,000 (36%) were called active. Roughly 18% stayed inconclusive and do not appear here. No stated cut-off is given here; in the data, active means normalized growth mostly below about 0.91 (no sharp cut-off); inconclusive means no clear call, values can overlap the other calls; inactive means mostly above about 0.92. The list shows a part of the results.

Test: chemical genetic growth profiling, strain panel (AID 1159580);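 further: tested at 20 µM; growth read once vehicle control cultures reached saturation at 30 °C; 1 = growth at the plate median or of vehicle wells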
Conditions: S. cerevisiae deletion strains, growth OD
[1] = locus YDR150W, strain NUM1, stronger effect = lower value
[2] = locus YJR075W, strain HOC1, stronger effect = lower value
[3] = locus YMR307W, strain GAS1, stronger effect = lower value
[4] = locus YNL322C, strain KRE1, stronger effect = lower value
[5] = locus YPL055C, strain LGE1, stronger effect = lower value
[6] = locus YPL241C, strain CIN2, stronger effect = lower value

Measured: normalized growth

C[C@]12Cc3cn4c(nc3C=C1CCC1C2CC[C@@]2(C)[C@H]1CC[C@@]2(O)C#N)nc1ccccc14 (stereo partly specified)
active: locus YAL040C, strain CLN3, stronger effect = lower value 0.88 | locus YER002W, strain NOP16, stronger effect = lower value 0.264 | locus YNL153C, strain GIM3, stronger effect = lower value 0.63 | locus YNL175C, strain NOP13, stronger effect = lower value 0.229 | locus YNL224C, strain SQS1, stronger effect = lower value 0.799 | locus YOR083W, strain WHI5 (second series), stronger effect = lower value 0.852
inactive: locus YCL061C, strain MRC1 (second series), stronger effect = lower value 0.99 | [1] 1 | locus YDR363W, strain ESC2, stronger effect = lower value 0.975 | locus YGR229C, strain SMI1, stronger effect = lower value 0.937 | [2] 0.963 | [3] 0.936 | locus YNL197C, strain WHI3, stronger effect = lower value 0.911 | [4] 0.938 | [5] 0.966 | [6] 0.996

C[C@]12CCC(=O)C=C1CCC1C2[C@@H](O)C[C@@]2(C)C1CC[C@]2(O)C(=O)COC(=O)CCC(=O)O (stereo partly specified)
inactive: locus YAL021C, strain ccr4, stronger effect = lower value 1.02 | locus YAL026C, strain drs2, stronger effect = lower value 1.01 | locus YAL030W, strain snc1, stronger effect = lower value 1.01 | locus YBL061C, strain skt5, stronger effect = lower value 1.02 | locus YBR009C, strain hhf1, stronger effect = lower value 1 | locus YBR021W, strain FUR4, stronger effect = lower value 1.01 | locus YBR023C, strain chs3, stronger effect = lower value 1.02 | locus YBR171W, strain sec66, stronger effect = lower value 1.02 | locus YBR229C, strain ROT2, stronger effect = lower value 1.01 | locus YBR231C, strain swc5, stronger effect = lower value 1.02 | locus YBR279W, strain paf1, stronger effect = lower value 1 | locus YCL011C, strain gbp2, stronger effect = lower value 1.01 | locus YCL016C, strain dcc1, stronger effect = lower value 0.993 | locus YCL029C, strain bik1, stronger effect = lower value 0.999 | locus YCL061C, strain MRC1, stronger effect = lower value 1.02 | locus YCL069W, strain vba3, stronger effect = lower value 1.01 | locus YCR088W, strain abp1, stronger effect = lower value 1.01 | locus YDL005C, strain med2, stronger effect = lower value 1.02 | locus YDL035C, strain GPR1, stronger effect = lower value 1.01 | locus YDL040C, strain nat1, stronger effect = lower value 1.01 | locus YDL074C, strain BRE1, stronger effect = lower value 1.01 | locus YDL101C, strain DUN1, stronger effect = lower value 1 | locus YDL185W, strain tfp1, stronger effect = lower value 1 | locus YDL192W, strain arf1, stronger effect = lower value 1.01 | locus YDR001C, strain nth1, stronger effect = lower value 1.02 | locus YDR069C, strain doa4, stronger effect = lower value 1.02 | locus YDR101C, strain arx1, stronger effect = lower value 1.01 | locus YDR137W, strain rgp1, stronger effect = lower value 1.02 | [1] 1.01 | locus YDR159W, strain sac3, stronger effect = lower value 1.03 | locus YDR162C, strain NBP2, stronger effect = lower value 1.01 | locus YDR195W, strain ref2 0.997 | locus YDR297W, strain sur2, stronger effect = lower value 1.02 | locus YDR318W, strain mcm21, stronger effect = lower value 0.995 | locus YDR334W, strain swr1, stronger effect = lower value 1.01 | locus YDR335W, strain msn5, stronger effect = lower value 1.01 | locus YDR388W, stronger effect = lower value 1 | locus YDR392W, strain spt3, stronger effect = lower value 0.969 | locus YDR502C, strain sam2, stronger effect = lower value 0.999 | locus YEL003W, strain gim4, stronger effect = lower value 1.03 | locus YEL037C, strain rad23, stronger effect = lower value 1.01 | locus YEL061C, strain CIN8 (second series), stronger effect = lower value 1.03 | locus YEL061C, strain CIN8, stronger effect = lower value 1.01 | locus YER015W, strain faa2, stronger effect = lower value 0.998 | locus YER016W, strain bim1, stronger effect = lower value 1.01 | locus YER110C, stronger effect = lower value 1.01 | locus YER111C, strain swi4, stronger effect = lower value 1.02 | locus YER155C, strain BEM2 (second series), stronger effect = lower value 1.03 | locus YER155C, strain BEM2, stronger effect = lower value 0.997 | locus YER167W, strain BCK2, stronger effect = lower value 1.01 | locus YFR010W, strain ubp6, stronger effect = lower value 1.02 | locus YGL078C, strain dbp3, stronger effect = lower value 0.996 | locus YGL086W, strain mad1, stronger effect = lower value 0.999 | locus YGL167C, strain pmr1, stronger effect = lower value 1.03 | locus YGL173C, strain kem1, stronger effect = lower value 1.02 | locus YGL227W, strain vid30, stronger effect = lower value 1.01 | locus YGL240W, strain doc1, stronger effect = lower value 1.02 | locus YGL248W, strain PDE1, stronger effect = lower value 1 | locus YGL253W, strain hxk2, stronger effect = lower value 0.99 | locus YGR078C, strain PAC10, stronger effect = lower value 1.01 | locus YGR135W, strain pre9, stronger effect = lower value 0.989 | locus YGR252W, strain gcn5, stronger effect = lower value 0.943 | locus YHR013C, strain ard1, stronger effect = lower value 1.02 | locus YHR027C, strain rpn1, stronger effect = lower value 1.02 | locus YHR030C, strain SLT2, stronger effect = lower value 1.01 and 0.974 | locus YHR079C, strain IRE1 (second series), stronger effect = lower value 1 | locus YHR079C, strain IRE1, stronger effect = lower value 0.976 | locus YHR094C, strain hxt1, stronger effect = lower value 0.993 | locus YHR129C, strain ARP1, stronger effect = lower value 1 | locus YHR142W, strain chs7, stronger effect = lower value 1.01 | locus YHR200W, strain rpn10, stronger effect = lower value 1.01 | locus YIL066C, strain RNR3, stronger effect = lower value 1.01 | locus YIL073C, strain SPO22, stronger effect = lower value 1.02 | locus YIL125W, strain kgd1, stronger effect = lower value 1 | locus YIR030C, strain dcg1, stronger effect = lower value 1 | locus YJL092W, strain hpr5, stronger effect = lower value 1.02 | locus YJL095W, strain BCK1 (second series), stronger effect = lower value 1.02 | locus YJL095W, strain BCK1, stronger effect = lower value 1.01 and 0.976 | locus YJL115W, strain asf1, stronger effect = lower value 1.02 | locus YJL129C, strain trk1, stronger effect = lower value 1.03 | locus YJL134W, strain LCB3, stronger effect = lower value 1.01 | locus YJL154C, strain vps35, stronger effect = lower value 1.02 | locus YJL164C, strain tpk1, stronger effect = lower value 1.02 | locus YJL166W, strain qcr8, stronger effect = lower value 1 | locus YJL168C, strain set2, stronger effect = lower value 0.996 | locus YJL187C, strain SWE1 (second series), stronger effect = lower value 1.01 | locus YJR043C, strain POL32, stronger effect = lower value 1.02 | locus YJR066W, strain TOR1, stronger effect = lower value 0.931 | [2] 1.02 | locus YKL009W, strain mrt4, stronger effect = lower value 1.02 | locus YKL068W, stronger effect = lower value 0.998 | locus YKL085W, strain MDH1 (second series), stronger effect = lower value 0.999 | locus YKL085W, strain MDH1, stronger effect = lower value 0.999 | locus YKL160W, strain elf1, stronger effect = lower value 1.01 | locus YKR001C, strain vps1, stronger effect = lower value 1.01 | locus YKR026C, strain gcn3, stronger effect = lower value 1.02 | locus YKR091W, strain srl3, stronger effect = lower value 1 | locus YLL001W, strain dnm1, stronger effect = lower value 1.01 | locus YLL026W, stronger effect = lower value 1.01 | locus YLL041C, strain sdh2, stronger effect = lower value 1.03 | locus YLR027C, strain aat2, stronger effect = lower value 1.01 | locus YLR039C, strain RIC1, stronger effect = lower value 1.02 | locus YLR058C, strain SHM2, stronger effect = lower value 0.989 | locus YLR102C, strain apc9, stronger effect = lower value 1 | locus YLR113W, strain HOG1, stronger effect = lower value 0.977 | locus YLR221C, strain rsa3, stronger effect = lower value 1.02 | locus YLR258W, strain gsy2, stronger effect = lower value 1.01 | locus YLR262C, strain YPT6 (second series), stronger effect = lower value 1.02 | locus YLR262C, strain YPT6, stronger effect = lower value 1.06 | locus YLR268W, strain sec22, stronger effect = lower value 0.992 | locus YLR320W, strain mms22, stronger effect = lower value 0.979 | locus YLR330W, strain CHS5, stronger effect = lower value 1.01 | locus YLR342W, strain FKS1 (second series), stronger effect = lower value 0.998 | locus YLR342W, strain FKS1, stronger effect = lower value 1.01 | locus YLR357W, strain rsc2, stronger effect = lower value 0.995 | locus YLR370C, strain arc18, stronger effect = lower value 1.01 | locus YLR371W, strain rom2, stronger effect = lower value 0.996 | locus YLR384C, strain iki3, stronger effect = lower value 1.02 | locus YLR418C, strain cdc73, stronger effect = lower value 0.988 | locus YML016C, strain PPZ1, stronger effect = lower value 1 | locus YML032C, strain rad52, stronger effect = lower value 0.994 | locus YML120C, strain ndi1, stronger effect = lower value 1.02 | locus YML124C, strain tub3, stronger effect = lower value 0.994 | locus YMR058W, strain fet3, stronger effect = lower value 1.02 | locus YMR078C, strain ctf18, stronger effect = lower value 1 | locus YMR125W, strain sto1, stronger effect = lower value 1.01 | locus YMR129W, stronger effect = lower value 1.02 | locus YMR205C, strain PFK2, stronger effect = lower value 1.03 | locus YMR223W, strain ubp8, stronger effect = lower value 0.992 | locus YMR231W, strain pep5, stronger effect = lower value 1.01 | [3] 1.04 | locus YNL067W, strain RPL9B, stronger effect = lower value 1.01 | locus YNL071W, strain lat1, stronger effect = lower value 1.01 | locus YNL183C, strain NPR1, stronger effect = lower value 0.951 | locus YNL209W, strain ssb2, stronger effect = lower value 1.01 | locus YNL233W, strain BNI4, stronger effect = lower value 1 | locus YNL248C, strain rpa49, stronger effect = lower value 1.04 | locus YNL250W, strain rad50, stronger effect = lower value 1 | locus YNL271C, strain bni1, stronger effect = lower value 1.01 | locus YNL298W, strain CLA4, stronger effect = lower value 1.01 | locus YNL307C, strain MCK1, stronger effect = lower value 1.01 | locus YNL322C, strain KRE1 (second series), stronger effect = lower value 1.02 | [4] 1.01 | locus YNR049C, strain mso1, stronger effect = lower value 1.02 | locus YNR052C, strain pop2, stronger effect = lower value 1 | locus YOL006C, strain TOP1, stronger effect = lower value 1.01 | locus YOL012C, strain htz1 0.91 | locus YOL147C, strain pex11, stronger effect = lower value 1 | locus YOR001W, strain rrp6, stronger effect = lower value 1.02 | locus YOR061W, strain CKA2, stronger effect = lower value 1.01 | locus YOR069W, strain VPS5, stronger effect = lower value 1.01 | locus YOR070C, strain gyp1, stronger effect = lower value 1 | locus YOR080W, strain dia2, stronger effect = lower value 1.01 | locus YOR083W, strain WHI5, stronger effect = lower value 0.983 | locus YOR106W, strain vam3, stronger effect = lower value 1.04 | locus YOR136W, strain idh2, stronger effect = lower value 1.01 | locus YOR144C, strain elg1, stronger effect = lower value 1 | locus YOR184W, strain ser1, stronger effect = lower value 1.01 | locus YOR231W, strain MKK1, stronger effect = lower value 0.997 | locus YOR265W, strain rbl2, stronger effect = lower value 1.01 | locus YOR270C, strain vph1, stronger effect = lower value 0.99 | locus YOR290C, strain snf2, stronger effect = lower value 0.988 | locus YOR316C, strain cot1, stronger effect = lower value 1.01 | locus YPL051W, strain arl3, stronger effect = lower value 1 | [5] 1.01 | locus YPL078C, strain atp4, stronger effect = lower value 1 | locus YPL106C, strain sse1, stronger effect = lower value 1 | locus YPL240C, strain hsp82, stronger effect = lower value 1 | [6] 1.01 | locus YPL256C, strain CLN2, stronger effect = lower value 0.98 | locus YPR119W, strain clb2, stronger effect = lower value 1.01 | locus YPR141C, strain kar3, stronger effect = lower value 1.01 | locus YPR163C, strain tif3, stronger effect = lower value 1.01 | locus YPR167C, strain met16, stronger effect = lower value 1.01 | strain wtn01, stronger effect = lower value 0.996
